The whole screen tested about 320,000 compounds, of which about 480 (0.15%) were called active. Roughly 1% stayed inconclusive and do not appear here. Cut-off read from the data, not from the text of the source: active = inhibition above about 26% (passing the limit was not always enough); inconclusive = no clear call, values can overlap the other calls. What follows is part of a selection rich in actives, with near analogues and random picks from the rest.

The experiment deals with Histone deacetylase 3 (Homo sapiens) (UniProt O15379). Description: HDAC3 deacetylase inhibitors, primary screen, biochemical, fluorescence, cell-free homogeneous (AID 2718). The settings on record: recombinant HDAC3, fluorogenic peptide/trypsin coupled, at 8.3 µM, stronger effect = higher value.
Histone deacetylase 3 (Homo sapiens), sequence (O15379 whole entry, looked up): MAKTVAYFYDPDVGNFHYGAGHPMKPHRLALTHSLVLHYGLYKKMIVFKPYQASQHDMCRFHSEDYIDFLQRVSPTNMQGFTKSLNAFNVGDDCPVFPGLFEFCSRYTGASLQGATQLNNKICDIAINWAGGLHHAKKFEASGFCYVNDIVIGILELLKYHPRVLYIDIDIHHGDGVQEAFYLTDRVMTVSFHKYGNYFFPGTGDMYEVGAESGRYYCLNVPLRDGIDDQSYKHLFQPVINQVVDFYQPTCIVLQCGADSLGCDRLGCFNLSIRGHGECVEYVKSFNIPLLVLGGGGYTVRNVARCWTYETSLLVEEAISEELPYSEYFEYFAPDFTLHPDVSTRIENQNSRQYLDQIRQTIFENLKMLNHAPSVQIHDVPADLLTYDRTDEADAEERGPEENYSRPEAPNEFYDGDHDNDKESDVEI
What is called inhibition is the drop in the measured response relative to a control, in per cent. Take `CCN(C[C@H]1N[C@@](CC)(C(=O)OC)[C@H]2C(=O)N(Cc3ccccc3)C(=O)[C@@H]12)S(=O)(=O)c1ccc(C(F)(F)F)cc1`: the inhibition is 4.73% (inactive).

As for `CCOc1ccc(-n2c(N)c(C(=O)NCC3CCCO3)sc2=S)cc1` (centres undefined), the inhibition was 3.4% (inactive). Take `Cc1cc(NC(=O)CSc2nnc(-c3ccco3)n2N)no1`: the inhibition is 2.85% (inactive). With `Cc1ccc(C)c(NC(=O)c2cc(-c3cc(C)cc(C)c3O)n[nH]2)c1` the figure was -1.79% (inactive); with `COc1ccc2sc(-c3ccc(S(C)(=O)=O)cc3)c(C#Cc3cncn3C)c2c1`, -6.51% (inactive); with `C=CCOc1ccc(/C=C2\SC(=S)N(CCC(=O)O)C2=O)cc1`, 6.13% (inactive). With `Cc1nnc(SCC(=O)Nc2ccc(S(=O)(=O)Nc3ccc(Cl)nn3)cc2)s1` the figure was 0.425% (inactive); with `COc1ccc(C(=O)NCc2ccccc2C)cc1S(=O)(=O)NC1CCCC1`, 2.42% (inactive). In the case of `CCC(=O)c1ccc(OCC(=O)Nc2ccc(N3CCCCC3)cc2)cc1`, the inhibition was -1.33% (inactive).

In the case of `CN(C(=O)CSc1cccc[n+]1[O-])C1CCCCC1`, the inhibition is -0.125% (inactive). For the molecule `C=CCC[C@H](Cc1ccc(F)cc1)C(=O)OC[C@H](C)NC(=O)[C@H](CC=C)CC(=O)N(CCO)Cc1ccccc1`, the inhibition is 30.2% (active). Under `CN(C)C(=O)c1cccn(Cc2cccc(C(F)(F)F)c2)c1=O` stands 0.89% (inactive); under `Cc1ccc(-c2nc(-c3cccnc3)sc2CC(=O)Nc2ccc(C)c(Cl)c2)cc1`, 6.66% (inactive); under `C=CC[C@@H](CC(=O)N[C@H](CO)Cc1ccccc1)C(=O)N[C@H](C)COC(=O)[C@@H](CC=C)Cc1ccc(F)cc1`, 19.7% (inactive). On to `COc1cc(NC(=O)CN2C(=O)NC(C)(c3ccc(OC(F)F)cc3)C2=O)cc(OC)c1OC` (centres undefined), for which the inhibition was 5.68% (inactive). With `O=C(CN1CCN(C(=S)NC2CCCC2)CC1)Nc1ccc(Oc2ccccc2)cc1` the figure was -5.51% (inactive); with `COc1ccccc1C(=O)OCC(=O)Nc1cccc(S(=O)(=O)NC2=NCCCCC2)c1`, -6.85% (inactive); with `CCN(CC)CCCNC(=S)N(CCO)Cc1cc2cc3c(cc2[nH]c1=O)OCO3`, 3.65% (inactive). On to `COc1ccc(C(=O)OCc2cc(=O)n3ccsc3n2)cc1F`, for which the inhibition is 0.474% (inactive). With `COc1cc(CNC2CCCC2)c(Br)cc1OCc1ccccc1` the figure was 3.98% (inactive); with `CC[C@@H]1CCCCc2ccccc2[C@@H](C(=O)C[C@H](O)CC(C)=O)OC1=O`, -4.02% (inactive); with `CC(C)CC1(C)NC(=O)N(CC(=O)Nc2ccc3c(c2)OCCO3)C1=O` (centres undefined), 0.72% (inactive). As to `Cc1ccc(S(=O)(=O)N2CCN(C(=O)CN3C(=O)NC(C)(c4ccc(Cl)cc4)C3=O)CC2)c(C)c1` (centres undefined), the inhibition is -0.669% (inactive). Under `O=C(Nc1ccc(Br)cn1)C1CCN(S(=O)(=O)c2cccs2)CC1` stands -1.41% (inactive); under `Cc1ccc2nc(-c3ccc(NC(=O)c4cccnc4)cc3)oc2c1`, -0.79% (inactive); under `Cc1cc2c(cc1C)N(C(=O)CN1C(=O)c3ccccc3C1=O)C(C)(C)c1ssc(=S)c1-2`, -10.7% (inactive). With `Cc1ccc(-c2nn(-c3ccccc3)cc2CN(Cc2ccccc2)C(=O)CCC(=O)O)o1` the figure was -11.8% (inactive). `c1ccc2c(CCN3CCNC[C@H]3Cc3cccc4ccccc34)cccc2c1`: the inhibition is 4.64% (inactive).

As for `O=C(N/N=C/c1ccccn1)c1ccc(S(=O)(=O)N2CCCCCC2)cc1`, the inhibition was -5.66% (inactive).

For `Cc1ccc(NC(=O)Cc2nc(COC(=O)C(C)NS(=O)(=O)c3ccc(C)cc3)cs2)cc1` (centres undefined), the inhibition is 1.23% (inactive).

With `CCOC(=O)C1=C(CC)Nc2ccccc2N=C1N`, the inhibition is 5.45% (inactive). In the case of `COc1cc(Cl)c(C)cc1NC(=O)CSc1nnc(CN2CCCC2)o1`, the inhibition is -2.25% (inactive). With `C=CCC[C@@H](Cc1ccc(F)cc1)C(=O)OC[C@@H](C)NC(=O)[C@H](CC=C)CC(=O)N(CCO)Cc1ccccc1` the figure was 2.58% (inactive); with `CC(C)Cn1c(SCC(=O)Nc2ccc(Cl)cc2F)nc(O)cc1=O`, 8.68% (inactive); with `COc1ccc(N2C(=O)C(CC(=O)Nc3ccc(F)cc3)N(CCc3cccs3)C2=O)cc1` (centres undefined), -0.706% (inactive). Under `Cc1cccc(NC(=O)c2ccc(S(=O)(=O)N(C)c3ccccc3)cc2)n1` stands 2.21% (inactive); under `Nn1c(SCC(=O)Nc2ccc3c(c2)CCC3)nnc1C1CC1`, 1.79% (inactive).

`C=CC[C@H](CC(=O)OC(C)(C)C)C(=O)OC[C@H]1CCCN1C(=O)[C@H](CC=C)CC(=O)N(CCO)Cc1ccccc1`: the inhibition is 1.66% (inactive). With `Cc1nc2ccc(NC(=O)c3cccc(S(=O)(=O)N4CCOCC4)c3)cc2s1` the figure was -5.18% (inactive); with `CCN(C(=O)COC(=O)c1ccccc1O)c1cccc2ccccc12`, 2.66% (inactive).

For the molecule `CC1=CCC2C(=O)N(c3cccc(C(=O)NC(C)c4ccccc4)c3)C(=O)C2C1` (centres undefined), the inhibition was -6.38% (inactive). Under `Cc1ccc(S(=O)(=O)N(CCCN(C)C)Cc2ccc3c(c2)OCO3)cc1` stands 5.59% (inactive). Under `O=C(COC(=O)c1ccco1)Nc1ccc(Cl)cn1` stands 0.924% (inactive); under `CNS(=O)(=O)c1cccc(C(=O)OCC(=O)N2c3ccccc3NC(=O)C2(C)C)c1`, 4.33% (inactive). Under `COc1cccc(N2CC(NS(=O)(=O)c3cccs3)CC2=O)c1` (centres undefined) stands -2.66% (inactive); under `CC1(C)CC[C@@]2(C(=O)O)C(C1)C1=CCC3[C@@]4(C)CC[C@H](O)C(C)(C)C4CC[C@@]3(C)[C@]1(C)C[C@H]2O` (some centres undefined), -0.0116% (inactive).

For the molecule `O=C(Nc1ncccc1O)c1ccc(S(=O)(=O)N2CCCC2)cc1`, the inhibition was 72.1% (active). Consider `COc1ccc(C(=O)COC(=O)C(O)c2ccccc2)c(OC)c1` (centres undefined), for which the inhibition was 8.77% (inactive). In the case of `O=C(NC(=S)NC1CCSC1=O)c1ccccc1F` (centres undefined), the inhibition was -7.58% (inactive).

Values taken from PubChem BioAssay AID2718 (Broad Institute, 2010).
